Screens as filed in PubChem.
HSP90 inh – blocks HSP90-mediated luciferase refolding in reticulocyte lysate; Rabbit reticulocyte lysate, luciferase refolding luminescence, 3 h; inhibition, % at 5.6 µM; actives 0.91% (n = 290,000); AID 1789;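 active means inhibition above the screen-wide mean plus 3 SD, computed separately per campaign, cut at about 16% in these data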;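 further: 0% = DMSO wells and 100% = 60 µM geldanamycin wells; inhibitors lower the luminescence because luciferase stays unfolded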
DAX1 inh – inhibitors of human orphan nuclear receptor DAX1 (NR0B1) | P51843 | HEK293 Gal4-DAX1 luciferase reporter, luminescence | inhibition, % at 6.75 µM | actives 0.99% (n = 340,000) | AID 504766;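 active means inhibition above the mean over all tested compounds plus 3 SD, cut at about 4.2% in these data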;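 further: 0% = DAX1-transfected cells with DMSO and 100% = empty-vector control cells with DMSO; inhibition shows as a rise in luminescence from relieved DAX1 repression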
HSF1 inh – HSF1 inhibition | NIH3T3-HGL HSE-luciferase, MG132-induced, luminescence 8 h; active compounds read low | actives 0.77% (n = 300,000) | activity change, negative = inhibition, % at 7.5 µM (by protocol);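 active means more than half of replicate wells show activity change below -50%, luminescence cut by over half; inconclusive means some wells, but at most half, below -50%; inactive means no replicate well below -50%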;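 further: luciferase reports HSF-1 transcriptional activity via heat shock element; 0% = median of DMSO wells and -100% = zero luminescence signal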
HSF-1 act – increases HSF-1 driven luciferase reporter signal; NIH3T3-HGL HSF-1 luciferase reporter, MG132, 8 h; 100% = twice DMSO control signal; activation, % at 9 µM; actives 1.7% (n = 300,000);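 active means mean replicate activation of at least 50% with a set share of replicates each reaching 50%; inconclusive means only one of those two conditions met; inactive means mean below 50% and too few replicates reaching it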;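 further: 0% = median of the neutral control wells and 100% = twice that signal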
AHR activator – human AHR activation; AID 2796; AHR-responsive luciferase reporter cells, luminescence; actives 2.5% (n = 320,000); activation, % at 5 µM; in the data active means activation above about 47%;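 further: 0% = vehicle wells and 100% = reference agonist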
Target sequence (P35869 whole entry, looked up): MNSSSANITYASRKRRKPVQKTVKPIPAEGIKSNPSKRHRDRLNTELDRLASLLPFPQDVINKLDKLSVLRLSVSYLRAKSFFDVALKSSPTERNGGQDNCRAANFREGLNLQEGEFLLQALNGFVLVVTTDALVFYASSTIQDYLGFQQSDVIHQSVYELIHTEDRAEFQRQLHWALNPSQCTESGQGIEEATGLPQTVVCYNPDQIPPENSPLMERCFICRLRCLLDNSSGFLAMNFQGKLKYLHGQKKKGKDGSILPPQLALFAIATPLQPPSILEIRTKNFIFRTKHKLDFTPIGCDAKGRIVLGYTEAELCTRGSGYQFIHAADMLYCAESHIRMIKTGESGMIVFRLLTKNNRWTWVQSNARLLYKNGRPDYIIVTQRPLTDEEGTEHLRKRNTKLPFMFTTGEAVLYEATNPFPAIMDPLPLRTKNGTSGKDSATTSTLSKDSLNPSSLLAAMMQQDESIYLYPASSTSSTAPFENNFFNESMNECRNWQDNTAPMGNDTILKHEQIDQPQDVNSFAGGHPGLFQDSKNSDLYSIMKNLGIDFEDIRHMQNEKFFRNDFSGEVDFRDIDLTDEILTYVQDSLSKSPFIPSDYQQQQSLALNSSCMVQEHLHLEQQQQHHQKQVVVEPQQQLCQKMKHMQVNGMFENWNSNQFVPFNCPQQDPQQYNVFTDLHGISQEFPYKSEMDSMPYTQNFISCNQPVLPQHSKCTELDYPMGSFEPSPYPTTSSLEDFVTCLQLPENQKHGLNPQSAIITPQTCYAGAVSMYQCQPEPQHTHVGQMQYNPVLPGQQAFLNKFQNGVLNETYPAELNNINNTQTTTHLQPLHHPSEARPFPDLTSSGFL
GAA850 FXN act – activators of GAA850 frataxin (FXN) promoter; HEK293 lucGAA850 FXN promoter luciferase reporter, 24 h; percent of 10 µM SAHA response; actives 0.56% (n = 360,000); activation, % at 6 µM;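 active means activation above the average of all compounds screened plus 3 SD, cutoff fixed separately per campaign, cut at about 7.5% in these data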;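 further: 0% = DMSO wells and 100% = 10 µM SAHA wells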
Active calls of the source: *; ? = inconclusive; . = not tested or not shown. Shown are actives, neighbours in structure and some others; about 5.9% of the full set was active somewhere.

SMILES	HSP90 inh	DAX1 inh	HSF1 inh	HSF-1 act	AHR activator	GAA850 FXN act
C(=N\N=C\c1ccccc1)/c1ccccc1	-0.5	5.0*	2.5	14.3	-3.6	4.2
CN=c1scc(-c2cccs2)n1/N=C/c1ccccc1O	77.9*	-5.5	-89.9*	-91.4	38.4	-14.4
COc1ccc(NS(=O)(=O)c2ccc(OC)c(OC)c2)cc1OC	1.7	2.8	2.2	-2.6	0.7	1.0
CC1CCc2c(sc(Nc3nc4c(F)cccc4s3)c2C(N)=O)C1 (stereo not given)	1.5	-0.5	1.1	0.9	56.3*	3.8
CCOc1ccccc1C=C1CCc2ccccc2C1=O	.	0.5	.	.	.	3.2
O=C(CCCN1CCC(C(=O)c2ccc(F)cc2)CC1)c1ccc(F)cc1	2.3	0.6	-4.7	-3.8	-1.8	1.8
COCCNC(=O)C1(C)CCN(C(=O)c2sccc2C)C1 (stereo not given)	.	.	.	.	.	-1.6
Cc1ccc2nc3c(cc2c1)c(NC(=O)c1ccccn1)nn3CC(C)C	4.7	-0.1	0.9	18.0	5.5	3.4
Cc1ccc(SC(=O)c2c([N+](=O)[O-])c(C)nn2C)cc1	1.1	4.5*	7.3	-1.6	3.1	1.8
CC(=O)c1c(C)[nH]c(C(=O)CSc2nc3ccccc3c(=O)n2CCCN2CCOCC2)c1C	2.2	-1.0	-4.5	-11.4	0.6	-4.9
O=C(Nc1ccc(-c2nc3c(ccc4ccccc43)o2)cc1)c1ccco1	1.9	1.2	11.3	16.8	67.0*	2.1
Cc1cc2c(NC(=O)CCCC(=O)O)cccc2nn1	2.9	-0.4	3.2	17.7	-1.1	0.2
C=CCSc1nn2c(=O)c3ccccc3nc2s1	-3.4	1.8	14.3	6.1	2.9	5.5
Cc1nc2ccccc2n1CCc1ccccc1	-0.7	-0.3	-0.6	2.6	0.9	1.2
Cc1ccc(NC(=O)c2snc3ccc(Cl)cc23)cc1C	-4.1	1.8	24.8	56.0*	20.6	3.6
Cc1cc(NC(=O)Cn2cc([N+](=O)[O-])cn2)no1	-0.2	4.7*	-7.0	2.0	0.1	0.7
CC(C)OCc1c(C(=O)Nc2nccs2)oc2ccccc12	2.9	-1.0	-3.4	-0.9	56.9*	0.8
CCOc1ccc(S(=O)(=O)/N=C(/Nc2ccc(C(C)=O)cc2)c2ccccc2)cc1	.	-1.8	.	.	64.7*	0.3
Cc1cccc(N/N=C2/COC(C)(C)CC2=O)c1	1.9	1.5	20.3	40.1	-4.5	3.3
CC(=O)Nc1cccc(NC(=O)CSc2nc(=O)n3cccc(C)c3n2)c1	.	0.8	0.9	0.9	2.7	2.5
COC(=O)c1c(-c2cccnc2)csc1NC(=O)c1cc(C)on1	-4.3	0.9	19.2	34.4	68.4*	6.5
Cc1noc(C)c1CCC(=O)Nc1cc(Cl)ccc1C(=O)O	.	-0.5	.	.	.	-0.8
O=C(c1ccccc1)c1cc[n+]([O-])cc1	-2.6	0.4	-6.0	-9.5	-0.2	-1.6
Cn1c(-c2ncc(F)cc2F)cc2onc(-c3c(F)cccc3Cl)c2c1=O	.	6.4*	.	.	50.2*	2.2
CCOC(=O)c1ccc2nc(NC(C)=O)sc2c1	-1.6	2.3	9.8	?	6.8	1.2
SMILES	HSP90 inh	DAX1 inh	HSF1 inh	HSF-1 act	AHR activator	GAA850 FXN act
COc1ccc2c(c1)oc1c(SCc3nc4ccccc4[nH]3)nc(C)nc12	.	-0.3	.	.	53.6*	6.3
CCOc1cc2c3c(c1)C1(C(=O)N3C(C)(C)CC2C)C(C#N)=C(N)N2C(=C1C#N)Nc1ccccc12 (stereo not given)	0.7	-1.3	2.2	-4.2	58.0*	-0.2
COc1ccc(CNC(=O)C2(C)Cc3c(-c4ccc5c(c4)OCO5)ccnc3O2)cc1OC (stereo not given)	.	.	.	.	.	-1.9
COc1ccc(OC)c2sc(N(CCCN(C)C)C(=O)c3ccc(S(=O)(=O)N4CCc5ccccc5C4)cc3)nc12	.	.	-68.6*	-69.1	9.4	.
Cc1cnc(NC(=O)c2c(-c3ccccc3)noc2C)s1	-5.7	-1.6	-3.2	-0.2	7.2	1.2
Cc1nn2c(CN(C(=O)CN3CCOCC3)c3ccccc3)nnc2c2ccccc12	5.1	0.0	-56.4*	-63.1	2.1	-1.1
COc1ccc(O)c(-c2cc(-c3cccc(Br)c3)n[nH]2)c1	1.2	0.4	25.7	33.5	63.5*	3.4
CCc1ccc(-c2n[nH]nc2C2=CC(=O)C[C@H](c3ccc(F)cc3)C2)cc1	.	-0.4	.	.	.	0.1
Oc1ccc2ccccc2c1N=Nc1ccccn1	11.6	-1.7	-48.4	-57.6	73.6*	1.4
COc1ccc(-c2cc(-c3ccc(Cl)cc3)n[nH]2)c(O)c1	-5.7	5.4*	62.4	93.7*	6.6	5.4
CCOC(=O)c1sc(N)nc1C(F)(F)F	.	0.8	.	.	.	3.3
CCOc1ccc(C(=O)N2CCN(S(=O)(=O)c3cccs3)CC2)c(OCC)c1	0.9	0.3	8.6	54.3*	-0.3	0.3
CC(C)(C)OC(=O)N[C@@H](Cc1ccccc1)c1nnc(S(=O)(=O)Cc2cccc(F)c2)o1	0.5	.	12.0	23.6	0.0	.
COc1ccc(NC(=O)c2csc3c2CCCC3)cc1	2.5	2.3	34.1	53.1*	46.2	2.4
COc1cc2c(cc1NC(=O)COC(=O)[C@@H](NC(=O)c1ccccc1)C(C)C)oc1ccccc12	-7.5	-0.6	25.0	33.8	49.5*	1.4
Nc1nonc1-n1nnc(C(=O)N/N=C/c2ccco2)c1CSc1ccc(Cl)cc1	.	1.4	.	.	.	1.1
Oc1c(N=NC(=S)Nc2ccccc2F)c2ccccc2n1Cc1ccccc1	2.8	0.3	-35.8	-29.3	12.8	1.2
COc1ccc(NC(C)=O)cc1NC(=O)c1cccc(S(=O)(=O)N2CCc3ccccc32)c1	.	-0.1	.	.	0.1	-0.6
COc1ccccc1NC(=O)C1CC(=O)OC1c1ccccc1 (stereo not given)	-0.1	0.3	0.3	23.1	-2.7	0.4
COc1ccc(-c2cnc3c(c2)CCC3(C#N)C#N)cc1	-3.1	7.3*	-18.7	-31.3	1.0	1.6
Cn1c(=O)cc(SCC(=O)Nc2ccccn2)c2ccccc21	2.1	.	-10.9	-1.1	62.2*	.
COc1ccc(CCNC(=O)c2ccc(NS(=O)(=O)c3c(C)noc3C)cc2)cc1OC	-0.9	0.0	-8.3	5.5	-1.4	-0.2
COc1ccccc1N1CCN(C(=S)Nc2ccccc2)CC1	4.5	0.3	-19.7	-23.0	1.2	1.1
CC12CCC3c4ccccc4CCC3(CO1)C2 (stereo not given)	.	0.7	.	.	.	1.0
CC(O)(c1ccc(F)c(F)c1)c1nc(-c2ccccc2)cs1 (stereo not given)	.	.	.	.	.	-0.3
CC(C)(C)NC(=O)c1ccc2c(c1)N(CC(=O)N1CCCC1)C(=O)C(C)(C)O2	-5.5	-0.9	-1.1	-9.2	0.5	2.6
CCCCCOc1ccc(Br)cc1/C(C)=N/NC1=NCCN1	3.6	-0.5	-33.1	-31.1	62.4*	-1.3
